Reference: PubChem BioAssay AID1159580 (chemical genetic matrix, 2015)
Among all 5,500 compounds or so, about 2,000 (36%) were called active. About 18% were inconclusive and are not listed. Cut-off read from the data, not from the text of the source: active = normalized growth mostly below about 0.91 (no sharp cut-off); inconclusive = no clear call, values can overlap the other calls; inactive = mostly above about 0.92. Some of the results follow.

Experiment: chemical genetic growth profiling, strain panel (AID 1159580);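 note: tested at 20 µM; growth read once vehicle control cultures reached saturation at 30 °C; 1 = growth at the plate median or of vehicle wells; lower values mean less growth of the strain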
Details: growth OD

Measured: normalized growth

Cc1onc(-c2ccccc2)c1C(=O)NC1C(=O)N2[C@@H]1SC(C)(C)[C@@H]2C(=O)O (some centres not stated)
inactive: S. cerevisiae deletion strains, locus YJR075W, strain HOC1, hits give low values 1.02 | S. cerevisiae deletion strains, locus YKL009W, strain mrt4, hits give low values 1.01 | S. cerevisiae deletion strains, locus YKL068W, hits give low values 1.01 | S. cerevisiae deletion strains, locus YKL085W, strain MDH1 (second series), hits give low values 1.01 | S. cerevisiae deletion strains, locus YKL085W, strain MDH1, hits give low values 1.01 | S. cerevisiae deletion strains, locus YKL160W, strain elf1, hits give low values 1.06 | S. cerevisiae deletion strains, locus YKL190W, strain CNB1, hits give low values 1.01 | S. cerevisiae deletion strains, locus YKR001C, strain vps1, hits give low values 1.01 | S. cerevisiae deletion strains, locus YKR026C, strain gcn3, hits give low values 1.02 | S. cerevisiae deletion strains, locus YKR091W, strain srl3, hits give low values 1.01 | S. cerevisiae deletion strains, locus YLL001W, strain dnm1, hits give low values 1.02 | S. cerevisiae deletion strains, locus YLL026W, hits give low values 1.01 | S. cerevisiae deletion strains, locus YLL041C, strain sdh2, hits give low values 1.01 | S. cerevisiae deletion strains, locus YLR027C, strain aat2, hits give low values 1.01 | S. cerevisiae deletion strains, locus YLR039C, strain RIC1, hits give low values 1.01 | S. cerevisiae deletion strains, locus YLR058C, strain SHM2, hits give low values 1.01 | S. cerevisiae deletion strains, locus YLR102C, strain apc9, hits give low values 1 | S. cerevisiae deletion strains, locus YLR113W, strain HOG1, hits give low values 0.975 | S. cerevisiae deletion strains, locus YLR221C, strain rsa3, hits give low values 1.03 | S. cerevisiae deletion strains, locus YLR258W, strain gsy2, hits give low values 1.02 | S. cerevisiae deletion strains, locus YLR262C, strain YPT6 (second series), hits give low values 1.05 | S. cerevisiae deletion strains, locus YLR262C, strain YPT6, hits give low values 1.04 | S. cerevisiae deletion strains, locus YLR268W, strain sec22, hits give low values 1.05 | S. cerevisiae deletion strains, locus YLR320W, strain mms22, hits give low values 1.04 | S. cerevisiae deletion strains, locus YLR330W, strain CHS5, hits give low values 1.01 | S. cerevisiae deletion strains, locus YLR342W, strain FKS1 (second series), hits give low values 1.01 | S. cerevisiae deletion strains, locus YLR342W, strain FKS1, hits give low values 1.02 | S. cerevisiae deletion strains, locus YLR357W, strain rsc2, hits give low values 1.09 | S. cerevisiae deletion strains, locus YLR370C, strain arc18, hits give low values 1.02 | S. cerevisiae deletion strains, locus YLR371W, strain rom2, hits give low values 1.01 | S. cerevisiae deletion strains, locus YLR384C, strain iki3, hits give low values 1.03 | S. cerevisiae deletion strains, locus YLR418C, strain cdc73, hits give low values 0.998 | S. cerevisiae deletion strains, locus YML016C, strain PPZ1, hits give low values 1.01 | S. cerevisiae deletion strains, locus YML032C, strain rad52, hits give low values 1.03 | S. cerevisiae deletion strains, locus YML120C, strain ndi1, hits give low values 1.02 | S. cerevisiae deletion strains, locus YML124C, strain tub3, hits give low values 1.01 | S. cerevisiae deletion strains, locus YMR058W, strain fet3, hits give low values 1.01 | S. cerevisiae deletion strains, locus YMR078C, strain ctf18, hits give low values 1.01 | S. cerevisiae deletion strains, locus YMR125W, strain sto1, hits give low values 1.02 | S. cerevisiae deletion strains, locus YMR129W, hits give low values 1.01 | S. cerevisiae deletion strains, locus YMR205C, strain PFK2, hits give low values 1.05 | S. cerevisiae deletion strains, locus YMR223W, strain ubp8, hits give low values 0.975 | S. cerevisiae deletion strains, locus YMR231W, strain pep5, hits give low values 1.02 | S. cerevisiae deletion strains, locus YMR263W, strain SAP30, hits give low values 1.01 | S. cerevisiae deletion strains, locus YMR307W, strain GAS1, hits give low values 0.981 | S. cerevisiae deletion strains, locus YNL067W, strain RPL9B, hits give low values 1.02 | S. cerevisiae deletion strains, locus YNL071W, strain lat1, hits give low values 1.01 | S. cerevisiae deletion strains, locus YNL128W, strain TEP1, hits give low values 1 | S. cerevisiae deletion strains, locus YNL153C, strain GIM3, hits give low values 1.01 | S. cerevisiae deletion strains, locus YNL183C, strain NPR1, hits give low values 0.946 | S. cerevisiae deletion strains, locus YNL209W, strain ssb2, hits give low values 1.01 | S. cerevisiae deletion strains, locus YNL233W, strain BNI4, hits give low values 1 | S. cerevisiae deletion strains, locus YNL248C, strain rpa49, hits give low values 1.01 | S. cerevisiae deletion strains, locus YNL250W, strain rad50, hits give low values 1.01 | S. cerevisiae deletion strains, locus YNL271C, strain bni1, hits give low values 1.01 | S. cerevisiae deletion strains, locus YNL298W, strain CLA4, hits give low values 1.02 | S. cerevisiae deletion strains, locus YNL307C, strain MCK1, hits give low values 1.01 | S. cerevisiae deletion strains, locus YNL322C, strain KRE1 (second series), hits give low values 1.03 | S. cerevisiae deletion strains, locus YNL322C, strain KRE1, hits give low values 1 | S. cerevisiae deletion strains, locus YNR049C, strain mso1, hits give low values 1.02 | S. cerevisiae deletion strains, locus YNR052C, strain pop2, hits give low values 1 | S. cerevisiae deletion strains, locus YOL006C, strain TOP1, hits give low values 1.02 | S. cerevisiae deletion strains, locus YOL012C, strain htz1 0.833 | S. cerevisiae deletion strains, locus YOL147C, strain pex11, hits give low values 1.01 | S. cerevisiae deletion strains, locus YOR001W, strain rrp6, hits give low values 0.971 | S. cerevisiae deletion strains, locus YOR061W, strain CKA2, hits give low values 1.01 | S. cerevisiae deletion strains, locus YOR069W, strain VPS5, hits give low values 1.01 | S. cerevisiae deletion strains, locus YOR070C, strain gyp1, hits give low values 1.02 | S. cerevisiae deletion strains, locus YOR080W, strain dia2, hits give low values 1.02 | S. cerevisiae deletion strains, locus YOR083W, strain WHI5, hits give low values 1.04 | S. cerevisiae deletion strains, locus YOR106W, strain vam3, hits give low values 1.03 | S. cerevisiae deletion strains, locus YOR136W, strain idh2, hits give low values 0.992 | S. cerevisiae deletion strains, locus YOR144C, strain elg1, hits give low values 1.01 | S. cerevisiae deletion strains, locus YOR184W, strain ser1, hits give low values 1.01 | S. cerevisiae deletion strains, locus YOR231W, strain MKK1, hits give low values 1.01 | S. cerevisiae deletion strains, locus YOR265W, strain rbl2, hits give low values 1.01 | S. cerevisiae deletion strains, locus YOR270C, strain vph1, hits give low values 1.02 | S. cerevisiae deletion strains, locus YOR290C, strain snf2, hits give low values 1.02 | S. cerevisiae deletion strains, locus YOR316C, strain cot1, hits give low values 1.01 | S. cerevisiae deletion strains, locus YPL051W, strain arl3, hits give low values 1.01 | S. cerevisiae deletion strains, locus YPL055C, strain LGE1, hits give low values 1.05 | S. cerevisiae deletion strains, locus YPL078C, strain atp4, hits give low values 1.01 | S. cerevisiae deletion strains, locus YPL106C, strain sse1, hits give low values 1.04 | S. cerevisiae deletion strains, locus YPL240C, strain hsp82, hits give low values 1.02 | S. cerevisiae deletion strains, locus YPL241C, strain CIN2, hits give low values 1.01 | S. cerevisiae deletion strains, locus YPL256C, strain CLN2, hits give low values 0.98 | S. cerevisiae deletion strains, locus YPR119W, strain clb2, hits give low values 1 | S. cerevisiae deletion strains, locus YPR141C, strain kar3, hits give low values 1.02 | S. cerevisiae deletion strains, locus YPR163C, strain tif3, hits give low values 1.02 | S. cerevisiae deletion strains, locus YPR167C, strain met16, hits give low values 1.01 | S. cerevisiae deletion strains, strain wtn01, hits give low values 1.04 | S. cerevisiae strains, strain wild type, hits give low values 1
